Among the data in PubChem BioAssay AID1923 (Vanderbilt High Throughput Screening Facility, 2009) are outcome values, retold here.

Structures are written as SMILES. Active and inactive are the calls of the source.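 Rule for the calls: active = compound that boosted calcium signal to a low acetylcholine dose in a dose-dependent way; inactive = the rest.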

Chain of Muscarinic acetylcholine receptor M4 (Rattus norvegicus) (P08485 whole entry, looked up): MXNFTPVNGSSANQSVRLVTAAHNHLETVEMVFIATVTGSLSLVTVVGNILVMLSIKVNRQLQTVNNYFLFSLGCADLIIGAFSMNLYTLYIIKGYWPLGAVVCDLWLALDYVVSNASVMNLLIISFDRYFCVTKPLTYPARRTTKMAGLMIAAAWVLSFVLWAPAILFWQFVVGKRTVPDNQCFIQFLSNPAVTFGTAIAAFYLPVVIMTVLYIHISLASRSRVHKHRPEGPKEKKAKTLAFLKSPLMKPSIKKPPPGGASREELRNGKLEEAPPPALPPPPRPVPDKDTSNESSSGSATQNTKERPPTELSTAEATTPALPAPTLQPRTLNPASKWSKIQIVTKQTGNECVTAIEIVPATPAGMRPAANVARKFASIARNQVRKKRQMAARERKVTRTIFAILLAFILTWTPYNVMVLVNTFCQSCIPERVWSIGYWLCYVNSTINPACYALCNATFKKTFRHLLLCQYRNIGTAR

This experiment addresses Muscarinic acetylcholine receptor M4 (Rattus norvegicus) (UniProt P08485). Kind of experiment: rat M4 positive allosteric modulator potency, SAR follow-up, cell-based, analogs, calcium mobilization, Gqi5 (AID 1923). The settings on record: CHO-K1 rM4/Gqi5, calcium mobilization Fluo-4, ACh EC20.
Regarding `Cc1cc(OCc2ccncc2)nc2sc(C(=O)NCc3cc(F)ccc3F)c(N)c12`, the outcome is “active; fitted 1.58 uM”.

In the case of `Cc1cc(OCCN2CCOCC2)nc2sc(C(=O)NC(C)C)c(N)c12`, the outcome is “active; fitted 7.15 uM”.

For the compound `COc1ccc(CNC(=O)c2sc3nc(OCCCN(C)C)cc(C)c3c2N)cc1`, the result was inactive.

With `Cc1cc(OCCCN(C)C)nc2sc(C(=O)NCc3cc(F)ccc3F)c(N)c12`, the outcome was “active; fitted 2.75 uM”.

As to `COc1ccc(CNC(=O)c2sc3nc(OC(C)C)cc(C)c3c2N)cc1`, the outcome was inactive.

Take `COc1ccc(CNC(=O)c2sc3nc(OCc4ccccn4)cc(C)c3c2N)cc1`: the outcome was “active; fitted 1.77 uM”.

On to `Cc1cc(OCc2ccccn2)nc2sc(C(=O)NCc3cccc(F)c3F)c(N)c12`, for which the outcome was “active; fitted 5.4 uM”.

Take `Cc1cc(OCc2ccncc2)nc2sc(C(=O)NCc3cccc(F)c3F)c(N)c12`: the outcome was “active; fitted 1.61 uM”.

Turning to `COc1ccc(CNC(=O)c2sc3nc(OCc4cccnc4)cc(C)c3c2N)cc1`, the outcome was “active; fitted 2.21 uM”.

Consider `Cc1cc(OCCN2CCOCC2)nc2sc(C(=O)NC3COC3)c(N)c12`, for which the outcome was “active; fitted 7.42 uM”.

On to `COc1ccc(CNC(=O)c2sc3nc(OCc4ccncc4)cc(C)c3c2N)cc1`, for which the outcome is “active; fitted 1.97 uM”.

On to `CCCOc1cc(C)c2c(N)c(C(=O)NCc3ccc(OC)cc3)sc2n1`, for which the result was inactive.

Take `COc1ccc(CNC(=O)c2sc3nc(OCCN4CCOCC4)cc(C)c3c2N)cc1`: the outcome is “active; fitted 6.47 uM”.

`COc1ccc(CNC(=O)c2sc3nc(OCCN(C)C)cc(C)c3c2N)cc1`: the outcome was inactive.

For the compound `Cc1cc(OCCCN(C)C)nc2sc(C(=O)NC3COC3)c(N)c12`, the outcome was “active; fitted 2.58 uM”.

On to `CCCCCOc1cc(C)c2c(N)c(C(=O)NCc3ccc(OC)cc3)sc2n1`, for which the result was inactive.

For `COc1ccc(CNC(=O)c2sc3nc(OCCN4CCCC4)cc(C)c3c2N)cc1`, the outcome was “active; fitted 8.24 uM”.

Regarding `Cc1cc(OCCN2CCOCC2)nc2sc(C(=O)NC(C)(C)C)c(N)c12`, the outcome was “active; fitted 8.73 uM”.

For `COCCCNC(=O)c1sc2nc(OCCN3CCOCC3)cc(C)c2c1N`, the outcome was “active; fitted 6.25 uM”.

Consider `COc1ccc(CNC(=O)c2sc3nc(OCC4CCCN(C)C4)cc(C)c3c2N)cc1` (configuration not stated), for which the outcome was inactive.

As to `Cc1cc(OCc2ccccn2)nc2sc(C(=O)NCc3cc(F)ccc3F)c(N)c12`, the result was inactive.

For the compound `Cc1cc(OCCN2CCOCC2)nc2sc(C(=O)Nc3ccccc3)c(N)c12`, the outcome is “active; fitted 5.81 uM”.
